# Screening data from PubChem.
# Hits are enriched below; roughly 3.1% of the tested compounds scored in any of these assays.
# PAFAH2 FP inh = inhibitors of human PAFAH2. hit rate 0.99% among 340,000. recombinant PAFAH2, FP-rhodamine activity probe, fluorescence polarization. Q99487. inhibition, % at 3.39 µM;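 active = inhibition above the mean over all tested compounds plus 3 SD, cut at about 30% in these data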;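 also: inhibitors block probe labeling of enzyme so polarization drops; 0% = enzyme with DMSO and 100% = wells lacking PAFAH2 protein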
# pPAFAH inh = pPAFAH (human) enzyme inhibition. Q13093. inhibition, % at 3.39 µM. recombinant pPAFAH, FP-rhodamine probe fluorescence polarization. hit rate 1.5% among 330,000. AID 463082;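 active = inhibition above the mean inhibition across the screen plus 3 SD, cut at about 25% in these data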;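 also: inhibitors block binding of the rhodamine activity-based probe so polarization drops; 0% = enzyme with DMSO and 100% = wells lacking pPAFAH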
# Target sequence (Q13093 whole entry, looked up): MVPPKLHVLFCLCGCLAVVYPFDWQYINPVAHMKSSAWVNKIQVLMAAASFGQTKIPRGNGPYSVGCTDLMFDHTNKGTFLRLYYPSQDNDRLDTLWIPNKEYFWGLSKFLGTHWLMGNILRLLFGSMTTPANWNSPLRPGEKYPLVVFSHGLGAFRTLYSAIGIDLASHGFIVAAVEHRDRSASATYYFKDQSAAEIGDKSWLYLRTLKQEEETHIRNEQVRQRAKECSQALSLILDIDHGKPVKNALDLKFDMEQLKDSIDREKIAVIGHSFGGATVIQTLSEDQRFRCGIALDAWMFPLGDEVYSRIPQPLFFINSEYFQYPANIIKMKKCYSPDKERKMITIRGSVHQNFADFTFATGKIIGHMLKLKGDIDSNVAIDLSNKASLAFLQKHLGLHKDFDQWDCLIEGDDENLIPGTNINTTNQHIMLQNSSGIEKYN
# PAFAH1B2 FP inh = blocks human PAF acetylhydrolase 1b catalytic subunit 2. P68402. recombinant PAFAH1B2, FP-rhodamine activity probe, fluorescence polarization. inhibition, % at 3.39 µM. hit rate 1.2% among 340,000. AID 492953;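 active = inhibition above the mean of all tested compounds plus 3 SD, cut at about 24% in these data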;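 also: 0% = enzyme with DMSO and 100% = wells lacking PAFAH1B2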
# eLon inh = inhibitors of E. coli Lon protease. AID 602123. purified E. coli Lon protease, fluorescence polarization. hit rate 0.42% among 360,000. inhibition, % at 7.94 µM; in the data active = inhibition above about 13%, passing the limit was not always enough;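 also: 0% = enzyme with probe and DMSO and 100% = no enzyme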
# Rin1 Abl inh = human Rin1-Abl interaction inhibition | P00519+Q13671 | TR-FRET Rin1/Abl binding, biochemical | inhibition, % at 7.35 µM | hit rate 0.4% among 360,000; in the data active = inhibition above about 5%, passing the limit was not always enough
# PAFAH1B3 inh = blocks human PAF acetylhydrolase 1B catalytic subunit 3. recombinant PAFAH1B3, FP-rhodamine probe, fluorescence polarization. inhibition, % at 3.39 µM. hit rate 0.28% among 340,000;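 active = inhibition above the screen-wide average of all tested compounds plus 3 SD, cut at about 25% in these data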;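 also: 0% = enzyme with DMSO only and 100% = wells lacking PAFAH1B3 protein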
# Target sequence (Q15102 whole entry, looked up): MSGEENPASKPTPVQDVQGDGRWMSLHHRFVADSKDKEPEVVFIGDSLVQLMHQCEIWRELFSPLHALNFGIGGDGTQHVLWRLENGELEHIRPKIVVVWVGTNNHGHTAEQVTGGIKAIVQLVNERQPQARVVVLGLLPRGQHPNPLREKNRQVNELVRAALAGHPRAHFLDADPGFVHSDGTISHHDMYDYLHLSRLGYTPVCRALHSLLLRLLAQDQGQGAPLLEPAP
# * = called active by the depositor; x = not tested or not shown.
SMILES,PAFAH2 FP inh,pPAFAH inh,PAFAH1B2 FP inh,eLon inh,Rin1 Abl inh,PAFAH1B3 inh
Cc1ccc(-n2nc3c(=O)n(CCCC(=O)NCc4ccccc4Cl)nc(C)c3c2C)cc1,4.0,8.1,2.7,-6.7,2.6,5.8
COc1ccc(/C(N)=N/OC(=O)CSc2ccccc2)cc1,7.8,5.0,29.3*,-11.0,1.9,8.8
Cc1cc(C)c(NC(=O)CN(C)C(=O)CCN2C(=O)C3CCCCC3C2=O)c(C)c1 (stereo unspecified),x,x,x,-3.5,-1.9,x
N#CCC(=O)Nc1ccc(C(=O)OCC(=O)NNC(=O)c2ccc(Cl)cc2)cc1,15.9,12.3,3.0,-33.0,1.0,-6.3
CC(O)c1nc2ccccc2n1Cc1ccccc1 (stereo unspecified),6.0,2.2,0.0,-11.6,-1.4,11.0
CC(Oc1ccc(Cl)cc1)c1ccnn1S(=O)(=O)c1ccccc1 (stereo unspecified),-3.7,14.7,50.6*,0.8,0.4,3.0
COc1ccc(NC(=O)c2cc(S(=O)(=O)N3CCCC3)ccc2C)cn1,8.4,2.0,-1.8,8.8,2.6,2.9
O=c1ccc(Cl)nn1-c1ccccc1,2.3,2.7,3.2,2.4,-2.1,9.0
Cc1ccc(SCC(=O)O/N=C(\N)c2cccc([N+](=O)[O-])c2)cc1,2.1,12.8,35.8*,-1.7,-1.1,2.8
NC(=O)c1ccc(NC(=O)COC(=O)CC23CC4CC(CC(Br)(C4)C2)C3)cc1,-5.9,1.7,10.0,-3.3,5.5,8.1
O=C(COC(=O)c1ccccc1O)NCCc1c[nH]c2ccccc12,8.1,-0.3,-1.8,-12.9,-2.4,3.8
Cc1nn(-c2ncc(C(F)(F)F)cc2Cl)c(=O)n1-c1c(F)cccc1F,7.0,30.0*,-1.5,-3.0,2.5,8.3
CC(C)(C)C(=O)OCc1nc(-c2ccc(C(F)(F)F)cc2)cs1,-6.6,3.1,1.7,2.1,1.3,6.0
Cc1cc(C(=O)OCC(=O)Nc2sc3c(c2C#N)CCC(C)C3)c2ccccc2n1 (stereo unspecified),0.5,24.6*,-1.0,-2.1,-0.2,1.2
O=C1NC[C@@H](CCCCN2C[C@H](Cc3ccc(O)cc3)N(Cc3ccccc3)C(=O)C2=O)N(CCc2ccc(O)cc2)C1=O,x,x,x,1.9,x,x
CCN(CC)C(=O)C1=C(C)N(Cc2ccc(C(C)(C)C)cc2)C(=O)C(CC(=O)NC(c2ccccc2)c2ccccc2)C1 (stereo unspecified),x,x,x,0.5,7.5,x
CCCCN1CC(N(C)CCN(C)C)CS1(=O)=O (stereo unspecified),x,x,x,2.1,4.3,x
Cc1ccc(CNn2cnnc2SCc2ccc(F)cc2)cc1,4.2,4.0,27.6*,-3.8,-0.7,8.4
CC(C(=O)Nc1ccc(C#N)cc1)N1CCN(C(=O)C2CC2)CC1 (stereo unspecified),-0.8,-5.1,3.4,-5.2,3.1,-0.1
CCOc1ccc(OCCNCc2ccc(OC(C)C(=O)N(C)C)c(OCC)c2)cc1 (stereo unspecified),-4.2,0.2,3.2,-10.8,3.3,1.5
O=C(N/N=C/c1ccc([N+](=O)[O-])o1)c1sc2ccccc2c1Cl,6.3,30.5*,13.5,-32.5,-4.5,11.6
C#CCOCCOCCOCCNc1nc(N2CCN(C(=O)CCCCCCCCCCNC(=O)Cn3cc(C[C@@H](C)O)nn3)CC2)nc(N2CCN(C(=O)CCCCCCCCCCNC(=O)[C@H](CCCN=C(N)N)n3cc(C[C@@H](C)CC)nn3)CC2)n1,-4.2,5.7,-6.0,-10.0,12.6*,2.8
Cc1cccc(C(=O)O/N=C(\c2ccccc2)c2cccnc2)c1,71.7*,30.0*,13.8,-2.7,-1.9,3.2
O=C(COC(=O)c1sc2cc(F)ccc2c1Cl)Nc1ncc(Cl)cc1Cl,-12.7,31.3*,-4.1,8.8,-0.4,-11.3
O=C(Nc1cccc(-n2cnnn2)c1)C1CCCN(Cc2cccc(C(F)(F)F)c2)C1 (stereo unspecified),-1.6,x,0.5,-10.4,-5.2,13.5
SMILES,PAFAH2 FP inh,pPAFAH inh,PAFAH1B2 FP inh,eLon inh,Rin1 Abl inh,PAFAH1B3 inh
Cc1ccc(S(=O)(=O)N2[C@@H](c3ccc(C(C)(C)C)cc3)C(C(=O)O)=CC[C@H]2c2ccc(C(C)C)cc2)cc1,1.7,11.3,82.8*,0.7,4.0,1.6
O=C(CCCN1C(=O)/C(=C/c2cccs2)SC1=S)Nc1cc([N+](=O)[O-])ccc1O,27.4,30.1*,4.1,1.9,0.1,5.9
Cc1cc(Cl)ccc1OC(C)C(=O)OCC(=O)c1ccc[nH]1 (stereo unspecified),2.0,11.3,6.8,-4.2,3.8,3.8
Cc1c(NC(=O)c2ccccc2)c(=O)n(-c2ccccc2)n1C,1.9,1.9,-1.0,-8.3,-3.2,2.4
CCOc1cccc(CNCCO)c1OCc1ccc(Cl)cc1Cl,-0.4,-1.1,5.7,-2.5,-3.5,0.6
COc1ccc(/C=C2\C(=O)ON=C2c2ccccc2)cc1,7.3,-0.4,5.9,-12.6,-0.6,0.1
O=C(CCCN1C(=O)/C(=C\c2ccco2)SC1=S)Nc1ccc2ccccc2c1,-13.2,28.4*,-6.8,-25.0,1.1,-4.5
Nc1ccc(-c2nc3cc([N+](=O)[O-])ccc3o2)cc1,0.7,-2.2,1.7,-1.1,-2.2,4.7
O=C(O)c1ccc2c(=O)n3cc(C(=O)c4ccccc4O)cc(Cl)c3nc2c1,7.5,16.8,2.3,0.2,-1.5,3.6
COC1CCN(Cc2c(C(=O)N3CCN(C4CCCCC4)CC3)nc3ccccn23)CC1,-2.3,-4.8,-2.2,8.1,-1.0,-6.0
O=C1c2cccc3c([N+](=O)[O-])ccc(c23)C(=O)N1c1nccs1,10.5,1.4,14.5,12.6,-13.2,32.9*
Cc1ccc2c(c1C)NC(C(=O)O)C1CC=CC21 (stereo unspecified),43.7*,64.6*,8.8,-5.7,6.6,11.5
CCc1nc2c(OCc3cccc(Cl)c3)cccn2c1N(C)C(=O)c1ccncc1,x,x,x,6.6,-1.0,x
c1ccc2c(c1)ccn2CCCN1CCCCC1,3.5,x,5.9,4.3,2.5,2.8
COc1ccc(-c2noc(CCC(=O)N3CCN(c4ccc(F)cc4)CC3)n2)cc1,-1.3,4.4,2.7,1.0,-2.3,6.2
CC(C)(C)c1ccc(OCCCC(=O)NNC(=O)c2ccccc2O)cc1,0.1,27.9*,26.8*,-9.2,-2.7,8.8
O=C(NCCc1ccc(Cl)cc1)c1cc2ccccn2n1,1.2,0.0,30.0*,2.0,-3.5,6.2
Cc1cc(=O)[nH]c(SCc2ccccc2)n1,2.8,-1.5,0.2,-4.6,-2.0,4.9
O=C(CNS(=O)(=O)c1ccc(Br)s1)N1CCN(c2ccc(F)cc2)CC1,15.3,7.6,9.8,8.3,1.5,2.3
COc1ccc(C2(CNS(=O)(=O)c3ccccc3)CCOCC2)cc1,-4.0,-3.6,1.8,-3.0,0.6,2.4
O=C(NCc1ccccc1)C(=O)NCC(c1ccco1)N1CCN(c2ccccc2F)CC1 (stereo unspecified),7.2,2.5,1.6,1.2,4.7*,5.0
O=C(N/N=C/c1c[nH]c2ccccc12)c1sc2ccccc2c1Cl,13.6,25.4*,6.0,-4.7,-2.1,12.2
Nc1cc(Cl)ccc1C(=O)OCC(=O)NCc1cccs1,7.6,6.2,6.5,-2.3,1.6,2.9
COc1ccc(-c2ccc(CCC(=O)O)n2Cc2ccco2)cc1,7.5,27.6*,3.4,-17.2,2.2,2.6
